Sampled rows, rich in hits. Any-hit rate of the full collection: about 7.5%.
B2AR arrestin = beta2AR (human) beta-arrestin recruitment activity. actives 0.02% (n = 330,000). beta-arrestin recruitment to beta2AR, cell-based reporter. AID 492947. P07550. Potency, µM (titrated, usually from 46.1 µM), for inactives: at the highest dose activation, actives largely listed as activators;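 note: potency is the fitted concentration of half-maximal effect; 0% = DMSO controls and full agonism = EC100 isoproterenol or metaproterenol; nearly all actives have a fitted effect of over 65% in size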
Target sequence (P07550 whole entry, looked up): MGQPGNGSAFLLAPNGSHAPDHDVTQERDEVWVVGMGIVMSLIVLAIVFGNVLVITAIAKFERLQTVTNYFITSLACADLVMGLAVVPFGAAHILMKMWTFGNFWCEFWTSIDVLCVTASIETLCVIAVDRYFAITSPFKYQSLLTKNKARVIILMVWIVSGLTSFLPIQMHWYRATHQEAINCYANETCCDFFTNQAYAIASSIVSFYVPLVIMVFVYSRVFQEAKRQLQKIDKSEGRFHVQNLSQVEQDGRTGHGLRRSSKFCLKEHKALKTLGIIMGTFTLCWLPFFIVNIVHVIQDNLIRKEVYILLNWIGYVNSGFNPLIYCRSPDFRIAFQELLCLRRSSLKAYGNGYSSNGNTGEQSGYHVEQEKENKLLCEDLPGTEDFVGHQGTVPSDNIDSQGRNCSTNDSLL
VP16 counter = counter-screen for ROR gamma inhibitors: Gal4-VP16 reporter | Potency, µM (series often up to 53.6 µM), for the others: at the top dose activity, negative = inhibition, hits mostly inhibitors | actives 3.5% (n = 310,000) | Drosophila S2 Gal4-VP16 UAS-luciferase, luminescence, 20 h;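 note: Gal4-VP16 expression switched on by copper sulfate through the metallothionein promoter; potency is the fitted concentration of half-maximal effect; nearly all actives have a fitted effect of over 50% in size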
TSHR antagonist = blocks TSH signaling through the human TSH receptor; AID 504810; actives 0.2% (n = 330,000); activity change, negative = inhibition, % at 11.5 µM; TSHR-expressing cells, TSH-stimulated cAMP HTRF, 2 h; active compounds read low; P16473;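 active = activity change below a set negative limit, meaning inhibition stronger than a set level, cut at about -70% in these data; inconclusive = activity change between two set negative limits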
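Competitive HTRF cAMP read-out (cryptate anti-cAMP antibody, cAMP-d2; 30 min, room temperature) in freshly harvested TSHR cells. Compounds added before TSH at EC80 (4nM final), followed by 2 hours' incubation at 37 deg C.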
ELG1 repair inh = inhibitors of ELG1-dependent DNA repair in HEK293T cells | HEK293T ELG1-luciferase reporter, luminescence, 16 h; DNA damage induced by 5-fluorouridine | Potency, µM (top dose mostly 46.1 µM), without a hit: top-dose activity change, negative = inhibition, hits mostly inhibitors | actives 2.3% (n = 330,000) | AID 504467; note: potency is the fitted concentration of half-maximal effect; nearly all actives have a fitted effect of over 55% in size
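Cells (2,000 per well) received 5-fluorouridine plus test compound or DMSO and were incubated 16 hr at 37 °C, 5% CO2. Luciferase activity was read by luminescence 30 min after ONE-Glo addition; signal suppression marked inhibition of damage-induced ELG1 function.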
RORgamma inh = inhibitors of mouse ROR gamma transcriptional activity; Potency, µM (doses to about 53.6 µM), without a hit: at the highest dose activity change, negative = inhibition, actives largely listed as inhibitors; Drosophila S2 Gal4-RORgamma UAS-luciferase reporter, 20 h; AID 2551; actives 5.4% (n = 310,000); note: potency is the fitted concentration of half-maximal effect; nearly all actives have a fitted effect of over 60% in size
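Drosophila S2 cells stably expressing Gal4-DBD/mouse RORγ fusion under metallothionein promoter plus UAS-luciferase; compound 1 h, then 700 uM CuSO4 induction for 20 h at ambient temperature; inhibition read as reduced luminescence.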
Numbers without * were called inactive; u = inconclusive; x = no result given; [ ] = remark or other dose. Unless noted, calls come from the whole dose curve; as a rule, active = well fitted curve in the direction sought with a large enough effect; inconclusive = small, poorly fitted or top-dose-only effect, or another doubt; inactive = no such curve, though single readings can be large; an effect the other way counts as inactive or inconclusive. Unless noted, % is set by controls: 0 for no effect and ±100 for the full control effect.

SMILES	B2AR arrestin	VP16 counter	TSHR antagonist	ELG1 repair inh	RORgamma inh
Cc1cc(=O)n2[nH]c(C)c(-c3ccccc3)c2n1	0%	-7%	7	-12%	-43%
COC(=O)[C@@H](NC(=O)O[C@@H]1C(=O)c2cc(OC)ccc2O[C@H]1c1cccc(OC)c1)C(C)C	x	-13%	x	x	23%
FC(F)(F)c1ccc(Cl)c(NC(=S)N/N=C/c2ccccc2C(F)(F)F)c1	0%	0.56µM*	2	-3%	0.32µM*
COc1ccc(-n2c(=O)c(-c3cccc(F)c3)nc3cncnc32)cc1	x	5%	x	x	9%
CSc1cc2c(cc1C(F)(F)F)N(C(=O)Nc1cccnc1)CC2	x	3%	x	x	22%
COc1ccc(Cl)cc1NC(=O)C/C(C)=N/NC(=O)COc1ccc(C)cc1	0%	-2%	-5	4%	11µM*
Cc1csc2ncnc(NC3CCN(Cc4ccccc4)CC3)c12	-1%	2.8µM*	-9	7%	2.5µM*
CCN(C(=S)Nc1cccnc1)c1cccc2ccccc12	0%	6%	6	-19%	-29%
CC(C)C[C@@H](CC(=O)N[C@H](CC(=O)N[C@@H]1CCCC[C@H]1C(=O)N[C@H](CC(=O)N[C@@H](CCC(=O)O)CC(=O)O)Cc1ccccc1)C(C)C)NC(=O)[C@@H]1CNCC[C@H]1N	x	-5%	x	x	4%
O=C(CNC(=O)c1ccco1)N/N=C/c1ccccc1[N+](=O)[O-]	0%	3%	7	-11%	12%
CC(=O)OCC(NC(=O)C(Cc1ccccc1)NC(=O)OC(C)(C)C)C1OC(n2cc(F)c(=O)[nH]c2=O)C(OC(C)=O)C1OC(C)=O (centres undefined)	x	-1%	x	x	-24%
Cc1nn(-c2ccccc2)c(N2CCCC2)c1/C=N/NC(=O)c1ccccc1O	-1%	10µM*	-11	-11%	10µM*
CN(c1ccccc1)S(=O)(=O)c1ccc(NC(=O)c2ccccc2)cc1	-1%	-17%	-13	u	u
c1ccc(-c2nc(NCC3CCCO3)c3ccccc3n2)nc1 (centres undefined)	-1%	7.1µM*	-1	18µM*	1.6µM*
O=C(NNC(=O)c1ccccn1)c1cccc([N+](=O)[O-])c1	0%	u	5	12µM*	10µM*
COC(=O)[C@@H]1C[C@@H]2CC[C@@H](O)C[C@@H]2N1Cc1ccc(C)s1	x	-12%	x	x	-15%
CCN(CC)c1ccc(C(=C2C=CC(=[N+](CC)Cc3cccc(S(=O)(=O)[O-])c3)C=C2)c2ccc(N(CC)Cc3cccc(S(=O)(=O)O)c3)cc2)cc1	x	11µM*	x	x	-16%
COc1ccc(CN(C)CC(=O)Nc2cc(OC)c([N+](=O)[O-])cc2C)c(OC)c1	-1%	22%	-6	16µM*	9%
C[n+]1cccc(/C=N/Nc2nc(Cl)c(C#N)c(Cl)c2Cl)c1	-1%	-6%	-1	6%	-12%
Clc1cccc(-c2sc(Nc3ccccc3)n[n+]2-c2ccccc2)c1Cl	0%	u	13	u	14µM*
CCCN(CCC)C(=S)NC(=O)c1ccc(-c2ccccc2)cc1	0%	0.13µM*	-17	11%	0.5µM*
CCCC(C)c1nnc(NC(=O)COc2ccc3c(c2)OCO3)s1 (centres undefined)	0%	-10%	-6	-1%	15%
CCOc1ccc(CCNC(=O)c2c(C)noc2C)cc1OCC	0%	x	5	18%	x
C=CCNC(=S)N/N=C/c1ccc(OCc2ccccc2Cl)cc1	0%	1.6µM*	-10	u	0.79µM*
O=C1c2cccnc2C(=O)N1Cc1ccc(S(=O)(=O)N2CCN(c3ccc(Cl)cc3)CC2)cc1	-1%	-14%	-135*	u	-25%
SMILES	B2AR arrestin	VP16 counter	TSHR antagonist	ELG1 repair inh	RORgamma inh
COc1cc([N+](=O)[O-])ccc1NC(=O)CCCOc1cccc(C)c1C	0%	u	7	-10%	20µM*
c1nc2n(n1)C1=C(CCCC1)C1(CCCCC1)N2	0%	u	4	1%	2.5µM*
NCCC[C@@H](CC(=O)N[C@@H]1CCCC[C@H]1C(=O)N[C@H](CC(=O)N[C@@H](CCC(=O)O)CC(=O)O)Cc1ccccc1)NC(=O)C[C@H](CO)NC(=O)[C@@H]1CCCC[C@H]1N	x	1%	x	x	8%
COc1cccc(-c2ccc3ncnc(NCc4cnc(C)cn4)c3c2)c1	x	u	x	x	-2%
N#Cc1ccccc1-c1ccc2ncnc(NCc3cccs3)c2c1	x	-12%	x	x	u
COc1ccc2c(c1)Cc1sc(NC(=O)c3cccs3)nc1-2	0%	u	0	u	7.9µM*
COc1cc(C(C)=O)ccc1OCC(=O)Nc1ccccc1N1CCCCC1	0%	x	2	5.2µM*	x
CCOc1ccc(C(C)=O)cc1CN1C(=O)c2ccccc2S1(=O)=O	0%	4%	-2	5%	2%
CC(C)[C@H](NS(=O)(=O)c1ccccc1F)C(=O)NC1CCCCC1	0%	x	9	5.2µM*	x
CC(C)NC(=O)c1ccc2c(c1)S(=O)(=O)c1ccccc1C2=O	-1%	5%	-6	-13%	-2%
Cc1ccccc1NC(=S)N/N=C1\CC(C)(C)Oc2ccc(O)cc21	0%	-8%	15	u	u
Cc1cc(C(=O)c2ccc(C(C)(C)C)cc2)c(NC(=O)CCl)s1	0%	u	-10	-11%	11µM*
Cc1nc2cnc(Nc3ccccc3)nc2n(C2CC2)c1=O	x	0%	x	x	29%
CCOc1ccc(NC(=S)Nc2cc(OC)c(Cl)cc2OC)cc1	0%	22µM*	-2	u	10µM*

Source: PubChem (National Center for Advancing Translational Sciences (NCATS))
